Wnt act = Wnt/beta-catenin pathway activation. Wnt/beta-catenin reporter cell assay, activator, plate reader. activation, % at 9.35 µM. 300,000 compounds, 1.2% hits; in the data active = activation above about 30%, passing the limit was not always enough; inconclusive = no clear call, values can overlap the other calls;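 note: 0% = neutral control wells and 100% = positive control wells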
esBAF inh = inhibitors of esBAF chromatin remodeling in mouse ES cells | 350,000 compounds, 2% hits | Bmi1-luciferase knock-in reporter, 24 h; 100% = twice the neutral-well signal | AID 602393 | reporter increase, % at 12.5 µM; in the data active = activation above about 40%; inconclusive = no clear call, values can overlap the other calls;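 note: 0% = median of the plate's neutral control wells and 100% = double that signal; a rise in the Bmi1 reporter signal indicates esBAF inhibition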
MITF TRPM1 HTS = activators of MITF-driven TRPM1 promoter activity in SK-MEL-5 cells. SK-MEL-5 TRPM1-promoter luciferase, 24 h; % of positive control, neutral wells = 0. activation, % at 12.5 µM. 300,000 compounds, 0.75% hits. AID 588334;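 active = mean activation of at least 80% with every replicate also reaching 80%; inconclusive = mean reaches 80% but some replicate falls short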;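 note: 0% = neutral control wells and 100% = parthenolide positive control wells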
SMARCA2 act = activators of SMARCA2 function. MG213 cells, MMTV-luciferase reporter, dexamethasone, overnight. activation, % at 9.1 µM. 370,000 compounds, 1% hits; in the data active = activation above about 7.8%;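 note: 0% = vehicle wells and 100% = reference activator wells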
AF4-AF9 inh = blocks AF4 peptide binding to human AF9; P42568; AlphaScreen, biotin-AF4 peptide binding to FLAG-AF9; inhibition, % at 10 µM; 350,000 compounds, 0.47% hits; AID 651704;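 active = every replicate reaching a set inhibition limit, whatever the replicate mean, cut at about 25% in these data; inconclusive = mean inhibition reaches that limit but some replicates miss it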;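 note: 0% = plate neutral control median and 100% = total signal loss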
FGF22 binding = binders of recombinant human FGF22 by thermal shift; Q9HCT0; SYPRO orange fluorescence; percent of sucrose octasulfate shift, DMSO zero; activity (Tm shift, normalised), % at 9.99 µM; 340,000 compounds, 1.5% hits; AID 651658;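 active = mean Tm shift, scaled 0 neutral to 100 positive control, at about 1.3% or above, every replicate too, limit read from the data; inconclusive = no clear call, values can overlap the other calls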
Target sequence (Q9HCT0 whole entry, looked up): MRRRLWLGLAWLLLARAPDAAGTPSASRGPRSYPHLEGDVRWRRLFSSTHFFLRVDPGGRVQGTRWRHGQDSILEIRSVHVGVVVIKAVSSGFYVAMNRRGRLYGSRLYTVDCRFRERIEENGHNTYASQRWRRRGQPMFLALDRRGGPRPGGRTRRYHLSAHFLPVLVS
* marks the source's active call; other numbers are inactive results. This is a sample that favours compounds with a hit; in the whole collection about 4.3% have one here.

O=C(NCCN1C(=O)S/C(=C\c2ccccc2Cl)C1=O)C1=COCCO1 was read as Wnt act -4, MITF TRPM1 HTS 22, SMARCA2 act -1, AF4-AF9 inh -2 and FGF22 binding 0.
`Cc1ccc(NC(=O)C2=NNC(=O)CC2)cc1F` gave Wnt act 34*, MITF TRPM1 HTS 40, SMARCA2 act 5, AF4-AF9 inh 0 and FGF22 binding 0.
For CC(C)(C)n1nnnc1C(c1ccc2ncccc2c1)N1CCC(O)CC1 (stereo unspecified) the results were Wnt act 0, esBAF inh 3, MITF TRPM1 HTS 7, SMARCA2 act -4, AF4-AF9 inh -3 and FGF22 binding 44*.
COc1ccc(Nc2nc3cc(-c4ccsc4)sc3c(=O)n2C)cc1OC was read as Wnt act 10, esBAF inh 30, SMARCA2 act 3, AF4-AF9 inh 6 and FGF22 binding 0.
`O=C(NCCC1=CCCCC1)c1ccc2c(=O)n3c(nc2c1)CCCCC3` gave Wnt act -2, esBAF inh 43*, MITF TRPM1 HTS 53, SMARCA2 act 1, AF4-AF9 inh -9 and FGF22 binding 0.
`COc1cc(C(=O)Nc2cccc(-c3nnc(-c4ccco4)o3)c2)ccc1OC(C)=O` gave Wnt act 2, esBAF inh inconclusive, MITF TRPM1 HTS 12, SMARCA2 act 1, AF4-AF9 inh 5 and FGF22 binding 44*.
CNC(=O)c1ccc(-c2cc(C(F)(F)F)nn2C)s1 was read as Wnt act 35*, SMARCA2 act 0, AF4-AF9 inh 0 and FGF22 binding 0.
`O=C(Nc1ccc2c(c1)OCO2)N[C@@H]1CC[C@H](CC(=O)N2CCN(c3ccccc3)CC2)O[C@H]1CO` gave esBAF inh 4, AF4-AF9 inh 2 and FGF22 binding 0.
Screening Cc1cc(OCC(=O)NC(C)(C)C)ccc1Cl returned Wnt act 7, esBAF inh 62*, MITF TRPM1 HTS 74, SMARCA2 act 0, AF4-AF9 inh -4 and FGF22 binding 0.
Cc1cc(NC(=O)c2ccc(N3C(=O)C4C5C=CC(C5)C4C3=O)cc2)no1 (stereo unspecified) was read as Wnt act -2, MITF TRPM1 HTS 17, SMARCA2 act -2, AF4-AF9 inh -1 and FGF22 binding 44*.
`CC(Sc1nnc(-c2cccnc2)n1-c1ccccc1F)C(=O)N1CCCc2ccccc21` (stereo unspecified) gave Wnt act -1, SMARCA2 act 7.9*, AF4-AF9 inh 5 and FGF22 binding 0.
For O=C(C[C@H]1CC[C@H](NC(=O)Cc2cccnc2)[C@H](CO)O1)Nc1ccc(-c2ccccc2)cc1 the results were esBAF inh 7, AF4-AF9 inh 1 and FGF22 binding 0.
`COc1ccccc1-c1ccc([C@H]2[C@H](C#N)N(C(=O)CN(C)C)[C@H]2CO)cc1` gave esBAF inh -5, AF4-AF9 inh 1 and FGF22 binding 1.
O=C(Cc1ccccn1)N[C@H]1CC[C@@H](CCNC(=O)c2cc(Cl)cc(Cl)c2)O[C@@H]1CO was read as esBAF inh -2, AF4-AF9 inh 0 and FGF22 binding 0.
Screening COCC#Cc1ccc2c(c1)O[C@H](CN(C)C(=O)CC1CC1)[C@H](C)CN([C@H](C)CO)S2(=O)=O returned esBAF inh -5, AF4-AF9 inh -4 and FGF22 binding 0.
Screening O=C(CCN=C1NS(=O)(=O)c2ccccc21)OCC(=O)c1ccccc1 returned Wnt act -1, esBAF inh 7, MITF TRPM1 HTS 4, SMARCA2 act -2, AF4-AF9 inh 1 and FGF22 binding 0.
Screening CCc1nc2ccc(C(=O)N3CCN(CC)CC3)cc2nc1CC returned Wnt act 0, esBAF inh 10, MITF TRPM1 HTS -2, SMARCA2 act -3, AF4-AF9 inh -1 and FGF22 binding 43*.
Screening Cc1cc(-c2nnc(-c3cccc(Cl)c3)o2)no1 returned Wnt act 53*, SMARCA2 act -1, AF4-AF9 inh inconclusive and FGF22 binding 0.
Screening CCC(=O)Nc1ccc(NC(=O)c2ccc3c(c2)OCO3)cc1 returned esBAF inh -28, MITF TRPM1 HTS -9 and SMARCA2 act -1.
For C#CCOCCOCCOCCNc1nc(N2CCOCC2)nc(N2CCN(C(=O)[C@H](CCCCN)n3cc(CCC(=O)O)nn3)CC2)n1 the results were Wnt act 4, esBAF inh 2, MITF TRPM1 HTS 7, SMARCA2 act -1, AF4-AF9 inh 0 and FGF22 binding 0.
CCCCNC(=O)c1onc(CSc2ccccc2)c1C(=O)O was read as Wnt act -5, esBAF inh -9, MITF TRPM1 HTS 2, SMARCA2 act 0, AF4-AF9 inh -2 and FGF22 binding 0.
`C[C@H](CO)N1C[C@H](C)[C@H](CN(C)S(=O)(=O)c2ccccc2)Oc2ncc(C#CCN(C)C)cc2C1=O` gave esBAF inh -3, AF4-AF9 inh -2 and FGF22 binding 0.
CCn1c2ccccc2c2nnc(SCC(N)=O)nc21 was read as esBAF inh 6, MITF TRPM1 HTS -14 and SMARCA2 act 3.
O=c1cc(-c2ccccc2)oc2cccc(O)c12 was read as Wnt act -1, esBAF inh 45*, MITF TRPM1 HTS 21, SMARCA2 act 0, AF4-AF9 inh 2 and FGF22 binding 0.
COc1cccc(S(=O)(=O)N2CCCCN3[C@H](C2)[C@@H](c2ccc(-c4cccnc4)cc2)[C@@H]3CO)c1 was read as esBAF inh 1, AF4-AF9 inh -3 and FGF22 binding 0.
For C[C@@H]1CCCCO[C@H](CN(C)CC2CCCCC2)[C@H](C)CN([C@H](C)CO)C(=O)c2cc(NC(=O)CCC(F)(F)F)ccc2O1 the results were esBAF inh -1 and FGF22 binding 0.
COc1ccc2c(c1)oc1c(SCc3nc4ccccc4[nH]3)nc(C)nc12 was read as Wnt act 13, esBAF inh 68*, MITF TRPM1 HTS 49, SMARCA2 act 5, AF4-AF9 inh 0 and FGF22 binding 0.
O=C(N=C1N=C2C=CC(Br)=CN2Cc2ccccc21)c1ccc([N+](=O)[O-])cc1[N+](=O)[O-] was read as Wnt act 56*, MITF TRPM1 HTS 39, SMARCA2 act 3, AF4-AF9 inh 15 and FGF22 binding 0.
Screening C/C=C/c1ccc([C@H]2[C@@H](CO)N3C(=O)CN(C(=O)c4cnccn4)C[C@@H]23)cc1 returned AF4-AF9 inh -1.
Screening Cc1[nH]c2ccc(F)cc2c1CCN(Cc1cccnc1)C(=S)Nc1cccc(F)c1 returned Wnt act -1, MITF TRPM1 HTS 6, SMARCA2 act -3, AF4-AF9 inh 0 and FGF22 binding 44*.
For C(=N\Nc1nc2ccccc2[nH]1)/c1ccccn1 the results were Wnt act 21, MITF TRPM1 HTS -82, SMARCA2 act 1, AF4-AF9 inh 14 and FGF22 binding 43.
Screening Cc1cc(-c2ccccc2)n(-c2ccccc2)n1 returned Wnt act 10, esBAF inh 51*, SMARCA2 act 3, AF4-AF9 inh -5 and FGF22 binding 0.
COCCNC(=O)CN(C(=O)CCC(=O)Nc1ccccn1)c1cc(C)ccc1C was read as Wnt act 0, esBAF inh -4, MITF TRPM1 HTS -8, SMARCA2 act -3, AF4-AF9 inh 26* and FGF22 binding 0.

Bioassay records deposited in PubChem by several laboratories.
